aSyn UTR inh: 5' untranslated region of α-synuclein, MLPCN primary screen; AID 1813; inhibition, % (tested at 7.5 µM); 300,000 tested, 0.82% active; alpha-synuclein 5'UTR reporter, inhibitor activity; in the data active means inhibition above about 60%;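 further: H4 neuroglioblastoma cells stably carrying SNCA 5'UTR luciferase fusion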
Jurkat NFkB inh: lowers PMA/ionomycin-induced NF-kB signal in Jurkat cells. PMA/ionomycin-induced NF-kB luciferase reporter, luminescence. inhibition, % at 4 µM. 330,000 tested, 0.53% active; in the data active means inhibition above about 50%
Mdm2 MdmX PPI: disrupts the human Mdm2-MdmX interaction; O15151+Q00987; AID 485346; 330,000 tested, 3% active; SaOS-2 split-luciferase Mdm2/MdmX complementation, luminescence; inhibition, % at 8 µM;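 active means inhibition of at least 50% at 8 µM in the primary screen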
Target sequence (O15151 whole entry, looked up): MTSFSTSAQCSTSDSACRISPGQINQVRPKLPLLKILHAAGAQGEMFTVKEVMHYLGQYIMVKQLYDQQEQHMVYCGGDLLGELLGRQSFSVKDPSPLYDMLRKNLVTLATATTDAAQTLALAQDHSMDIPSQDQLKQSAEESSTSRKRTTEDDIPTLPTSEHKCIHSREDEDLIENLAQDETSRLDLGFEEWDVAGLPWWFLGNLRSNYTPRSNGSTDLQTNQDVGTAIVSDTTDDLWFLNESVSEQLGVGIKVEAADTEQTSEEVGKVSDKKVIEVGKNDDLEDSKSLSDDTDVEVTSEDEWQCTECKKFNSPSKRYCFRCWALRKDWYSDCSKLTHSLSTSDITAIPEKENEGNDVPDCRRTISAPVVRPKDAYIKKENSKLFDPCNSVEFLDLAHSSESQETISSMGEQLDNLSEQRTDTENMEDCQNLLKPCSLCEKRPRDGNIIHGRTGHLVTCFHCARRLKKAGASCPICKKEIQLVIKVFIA
Target sequence (Q00987 whole entry, looked up): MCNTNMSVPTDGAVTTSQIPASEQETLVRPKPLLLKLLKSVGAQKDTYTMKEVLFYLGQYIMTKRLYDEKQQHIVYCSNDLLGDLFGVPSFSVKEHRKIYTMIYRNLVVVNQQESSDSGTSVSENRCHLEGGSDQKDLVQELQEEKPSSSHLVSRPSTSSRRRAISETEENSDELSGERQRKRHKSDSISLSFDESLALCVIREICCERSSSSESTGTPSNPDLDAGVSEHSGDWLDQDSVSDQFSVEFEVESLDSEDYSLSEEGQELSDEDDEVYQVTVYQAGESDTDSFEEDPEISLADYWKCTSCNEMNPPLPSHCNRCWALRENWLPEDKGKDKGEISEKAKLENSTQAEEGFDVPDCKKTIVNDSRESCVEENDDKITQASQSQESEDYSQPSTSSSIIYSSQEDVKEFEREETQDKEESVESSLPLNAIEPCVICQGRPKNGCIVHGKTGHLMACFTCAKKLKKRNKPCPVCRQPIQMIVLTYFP
Gli-Sufu block: Gli-Sufu pathway antagonism; Sufu-KO-LIGHT fibroblasts, Gli luciferase reporter luminescence; inhibition, % at 5 µM; 340,000 tested, 0.74% active; AID 588413;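 active means inhibition above about 55%, limit read from the data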
697 NFkB inh: lowers PMA/ionomycin-induced NF-kB signal in 697 B cells; inhibition, % at 4 µM; 697 B-cell NF-kB luciferase reporter, 16 h; 330,000 tested, 0.33% active; in the data active means inhibition above about 35%
KLF5 inhibitor: suppresses KLF5 promoter-driven expression; 290,000 tested, 0.23% active; inhibition, % at 5 µM; DLD-1 KLF5 promoter-luciferase reporter, luminescence;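 active means inhibition above a per-plate limit of that plate's mean compound inhibition plus 3 SD, cut at about 60% in these data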;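 further: higher means less KLF5 promoter-driven luciferase light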
Mdm2-MdmX conf: human Mdm2/MdmX binding inhibition, confirmed. shares compounds with Mdm2 MdmX PPI. luminescent assay. inhibition, % at 8 µM. 10,000 tested, 55% active. AID 489028; in the data active means inhibition above about 40%
FLuc counter: inhibits full-length luciferase, flagging false Mdm2/MdmX hits | shares compounds with Mdm2 MdmX PPI | inhibition, % at 8 µM | SaOS-2 full-length luciferase counterscreen, luminescence | 6,200 tested, 77% active;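 active means mean inhibition at 8 µM reaching about 37%, which flags the compound as non-specific, limit read from the data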;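 further: p53-null SaOS-2 cells with luciferase driven by a doxycycline-inducible promoter; compound on cells about two nights before reading with doxycycline added after day one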
Large screens that a line does not name were inactive (follow-up assays come after a bar, where shown). The list is not random: actives were taken first. Their share in the collection is about 4.1%.

CCN(CC(=O)Nc1c(F)cccc1F)C(=O)c1ccc(N2CCCC2=O)cc1	none (no result: KLF5 inhibitor)
Cc1sc2nc(COC(=O)CNC(=O)c3ccc(C(C)(C)C)cc3)[nH]c(=O)c2c1C	none
Cc1ccc2cc3c(N)c(C(=O)N4CCOCC4)sc3nc2c1	none
CCN1CCN(CCCNC(=O)c2ccc3c(Cl)c4c(nc3c2)CCCC4)CC1	Mdm2 MdmX PPI 73.2 (no result: Gli-Sufu block) | Mdm2-MdmX conf 46.4 | FLuc counter 43.5
O=C(N/N=C/c1cc(Br)ccc1O)c1ccccc1Cl	aSyn UTR inh 67.1, Mdm2 MdmX PPI 65.9 | Mdm2-MdmX conf 68.8 | FLuc counter inactive
Cc1cc(C(=O)NNC(=O)c2c(-c3c(Cl)cccc3Cl)noc2C)no1	none
O=C1c2ccccc2S(=O)(=O)c2cc(C(=O)N(c3ccccn3)c3ccccn3)ccc21	none
CCC1CCCCN1C(=O)COC(=O)c1cc(=O)[nH]c2ccccc12 (stereo not given)	none (no result: aSyn UTR inh, KLF5 inhibitor)
Cc1cc(NC(=O)CSc2nc(-c3ccco3)cc(C(F)(F)F)n2)no1	aSyn UTR inh 68.9, Mdm2 MdmX PPI 65.0 | Mdm2-MdmX conf 52.8 | FLuc counter 76.7
Fc1cccc(CCN2CCNC[C@@H]2Cc2ccccc2)c1	none (no result: KLF5 inhibitor)
COc1ccc(N/N=C(/C)c2cnnc(-c3ccccc3)n2)cc1	Mdm2 MdmX PPI 78.8 | Mdm2-MdmX conf inactive
COc1cc(Nc2nc(-c3ccccc3)c3cc(C)ccc3n2)cc(OC)c1OC	Mdm2 MdmX PPI 56.2 | Mdm2-MdmX conf inactive
O=C(Cn1cnc2cc([N+](=O)[O-])ccc2c1=O)Nc1cccc(S(=O)(=O)N2CCOCC2)c1	Mdm2 MdmX PPI 61 | Mdm2-MdmX conf inactive
Cc1ccc(S(=O)(=O)N(C)C[C@@H]2Oc3ccc(NC(=O)CCC(F)(F)F)cc3CC(=O)N([C@@H](C)CO)C[C@@H]2C)cc1	Mdm2 MdmX PPI 59 (no result: aSyn UTR inh, KLF5 inhibitor) | Mdm2-MdmX conf 57 | FLuc counter 63
O=C(Nc1ccc(Cl)cc1)c1cccs1	none
Cc1ccccc1CN1C(=O)/C(=C\c2ccc(C(=O)NCCN3CCOCC3)cc2)Sc2ccccc21	none
Cc1ccc2c(c1)[C@H]1[C@H](CO2)[C@H](c2ccccc2)[C@]2(C)C(=O)Nc3cc(F)ccc3C(=O)N12	Mdm2 MdmX PPI 57.9 (no result: aSyn UTR inh, KLF5 inhibitor) | Mdm2-MdmX conf inactive
Cc1ccc(C2C3=C(CC(C)(C)CC3=O)NC3=C2C(=O)c2ccccc23)cc1 (stereo not given)	none
O=C(Cn1c2ccccc2c(=O)c2ccccc21)N/N=C/c1cc([N+](=O)[O-])ccc1N1CCCCCC1	Mdm2 MdmX PPI 97.4 | Mdm2-MdmX conf inactive
O=C(O)COc1ccccc1C(Nc1ccccn1)c1cc(Cl)c2cccnc2c1O (stereo not given)	none
CCNC(=S)NNC(=O)c1cc(-c2cccc(OC)c2)nc2ccccc12	none
COc1ccc(S(=O)(=O)N2CCC3(CC2)OCCN3S(=O)(=O)c2cccs2)cc1OC	none (no result: KLF5 inhibitor)
COc1ccc(-c2ccc(SCC(=O)N3CCN(c4ccccc4)CC3)nn2)cc1	Mdm2 MdmX PPI 52.3 | Mdm2-MdmX conf inactive
Cc1ccc(S(=O)(=O)N2CCCCC2)cc1NC(=O)c1cc2ccccc2o1	none (no result: aSyn UTR inh, KLF5 inhibitor)
Cc1ccc(S(=O)(=O)N2CCN(c3ccc(S(=O)(=O)N4CCOCC4)cn3)CC2)cc1	Mdm2 MdmX PPI 65.9 | Mdm2-MdmX conf inactive
COC(=O)[C@]1(Cc2ccccc2)N[C@H](CN(C)C(=O)c2ccc(F)cc2)[C@@H]2C(=O)N(C)C(=O)[C@@H]21	none (no result: aSyn UTR inh, KLF5 inhibitor)
COc1cc(NC(=O)c2cc3ccccc3o2)ccc1NC(=O)c1ccco1	none
COc1ccc(-c2oc(=O)c3cc(OC)c(OC)cc3c2/C=C/c2cccc([N+](=O)[O-])c2)cc1	Mdm2 MdmX PPI 54 (no result: aSyn UTR inh, KLF5 inhibitor) | Mdm2-MdmX conf inactive
CNc1c(NC(=O)c2ccc3c(c2)OCO3)c(=O)oc2ccccc12	none
O=c1c(O)c(-c2ccccc2)oc2ccccc12	none (no result: aSyn UTR inh, Jurkat NFkB inh, Mdm2 MdmX PPI, 697 NFkB inh, KLF5 inhibitor)
C/C(=N\NC(=O)c1ccccc1OCc1ccc(F)cc1)c1ccccn1	Mdm2 MdmX PPI 93 (no result: aSyn UTR inh, KLF5 inhibitor) | Mdm2-MdmX conf 53 | FLuc counter 45
CCCC1=Nc2cc(C(=O)N3CCN(c4ccccn4)CC3)ccc2Sc2ccc(C)cc21	none

Bioassay records as filed in PubChem BioAssay.
